Screening data from PubChem.
MsrA inhibitor: inhibitors of bovine MsrA; purified bovine MsrA, absorbance read-out; inhibition, % at 15.5 µM; 360,000 compounds, 0.75% hits; in the data active = inhibition above about 4.5%;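 note: 0% = vehicle wells with enzyme and 100% = reference inhibitor wells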
NPR1 activator: GC-A (human) enzyme activation; 370,000 compounds, 0.14% hits; AID 1671463; HEK293 GC-A cells, cGMP TR-FRET, EC30 ANP; 0% at EC30 ANP, 100% saturating ANP; P16066; activation, % at 10 µM; in the data active = activation above about 40%
NPR2 activator: GC-B (human) receptor activation; P20594; HEK293-GC-B cells, CNP EC30, cGMP TR-FRET; 0% at EC30 CNP, 100% saturating CNP; activation, % at 10 µM; 370,000 compounds, 0.11% hits; AID 1920062;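 active = activation at 10 µM reaching about 35% in either raw or pattern-adjusted values, limit read from the data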
MsrA act: activators of bovine methionine sulfoxide reductase A; activation, % at 10.6 µM; AID 602163; purified bovine MsrA, absorbance read-out; 360,000 compounds, 0.3% hits; in the data active = activation above about 7.5%;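 note: 0% = vehicle and 100% = reference activator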
The depositor's hits bear a star; · = no result given; ! = not active in a repeat. Most compounds without a hit are left out; they make up all but 1.2% or so of the library.

SMILES	MsrA inhibitor	NPR1 activator	NPR2 activator	MsrA act
O=C(CCSC1=NCCCN1)c1ccc(F)cc1	0	78*	-1	1
COC1=C[C@H](C(=O)NCc2ccc(OC)cc2)C(C)C(c2ccccc2)CC1=O (some centres not stated)	·	3	-12	·
COc1ccc(NC(=O)c2cc(-c3cc(Cl)ccc3OC)n[nH]2)c(C)c1	0	75*	88*	-3
CCCC1CCC2(CC1)CCC2OC(=O)Nc1ccc2c(c1)OCO2 (configuration not stated)	·	1	-5	·
NS(=O)(=O)c1ccc(N/N=C/c2cn(-c3ccccc3)nc2-c2cccs2)c([N+](=O)[O-])c1	2	1	-4	-9
O=C(Cc1ccc(-n2c(=O)c3ccccc3n(Cc3ccccc3Cl)c2=O)cc1)NCC1CCCO1 (configuration not stated)	3	53*	62*	-5
CN(C)/C=N/c1ncc(C(=O)c2ccc3ccccc3c2)s1	4.6*	7	3	-6
CCOC(=O)C1=C(N)Oc2cc(O)ccc2C1c1ccc(C)cc1 (configuration not stated)	0	49*	0	-4
COc1cccc(-n2c(SCC(=O)Nc3cc(C)on3)nc3c([nH]c4ccccc43)c2=O)c1	2	80*	-3	-3
CC(C)c1ccc(NC(=O)OC2CCC23CCC(c2ccccc2)CC3)cc1 (configuration not stated)	·	3	-12	·
Cn1cc([N+](=O)[O-])c(C(=O)Nc2nc(-c3ccc(Cl)cc3)cs2)n1	0	60*	-2	-6
Oc1ccc(/C=N/n2c(-c3ccccc3)n[nH]c2=S)cc1Br	4.6*	-3	-2	1
C=CCSc1nc2c(c(=O)[nH]c(=O)n2C)n1Cc1ccc(C)cc1	0	24	38*	-3
COc1cc(-c2cc(NC(C)=O)c3ncc(-c4ccc(F)cc4)n3c2)cc(OC)c1OC	0	23	28	0
CN(C)CCCNc1nc(-c2ccc(Cl)cc2)nc2ccccc12	6.0*	0	-7	-2
CCOc1cc(S(=O)(=O)Nc2cc(C)cc(C)c2)ccc1Cl	1	-3	47*	-7
O=C(N/N=C/c1ccc([N+](=O)[O-])o1)c1cc(-c2ccc(-c3ccccc3)cc2)nc2ccccc12	1	-16	-13	0
COc1cc(/C=N/NC(=O)c2nc(C)cc(C)n2)ccc1O	5	-9	0	-5
O=C1c2ccccc2-c2nc3ccccc3nc21	0	4	-2	4
O=C(N/N=C/c1ccc2c(c1)OCO2)c1ccc(NC(=O)c2ccccc2Cl)cc1	5.2*	-1	3	-13
CCCc1nn(C)c2c(=O)[nH]c(-c3cc(S(=O)(=O)N4CCN(C)CC4)ccc3OCC)nc12	0	52*	58*	-1
CCCCN1CN2Cc3ccccc3C2CS1(=O)=O (configuration not stated)	·	0	4	·
Cc1ccc(C2CC(=O)Oc3cc(O)ccc32)cc1 (configuration not stated)	0	57*	10	-3
c1ccc(-c2cccc(CNc3nc(-c4ccccn4)nnc3-c3ccccc3)c2)cc1	·	-2	1	·
O=C(O)C/C(=C\c1cc(Br)cs1)c1nc2ccccc2o1	4.6*	0	-7	-5
SMILES	MsrA inhibitor	NPR1 activator	NPR2 activator	MsrA act
CCN1C(=S)N[C@@H](c2cccc(F)c2)C(C(=O)OC)=C1C	0	36	45*	0
O=C(N1CCc2ccccc2C1)n1cc(C(O)(c2ccccc2)c2ccccc2)nn1	·	-6	-6	·
COc1ccc(OC)c2c1C(=O)C(Cl)=C(Cl)C2=O	-1	43*	22	-18
COc1ccccc1/C=C/C=N/NC(=O)c1ccccn1	4.6*	21	-4	-6
COC(=O)c1sc(N2C(=O)C(O)=C(C(=O)c3ccc(C)o3)C2c2ccc([N+](=O)[O-])cc2)nc1C (configuration not stated)	3	1	-3	-4
CC(=O)N1CCN(c2ccc([N+](=O)[O-])cc2C#N)CC1	4.6*	-4	-5	2
O=C(CSc1nc2ccccc2nc1N1CCOCC1)N1CCN(c2cccc(C(F)(F)F)c2)CC1	·	-9	-4	·
CN1CCN(C(=O)Nc2ccc3c(c2)N(C)C(=O)c2ccccc2S3)CC1	0	3	4	-2
Cc1nc2ccc(-c3nc4ccc(N)cc4[nH]3)cc2[nH]1	3	-13	-3	-4
CN1[C@@H](Cc2ccccc2)COc2cccc(N3CCCC3)c2S1(=O)=O	·	0	1	·
CCCOc1ccc(/C=C2/C(=O)ON=C2C)cc1OCC	-1	35	19	-2
CCCCCC(=O)NNC(=S)NC(=O)c1ccccc1[N+](=O)[O-]	-1	3	2	-3
Cc1cc(C(=O)N/N=C/c2c3ccccc3cc3ccccc23)n[nH]1	1	-4	-3	-1
CCCc1nn(C)c2c(=O)[nH]c(-c3ccccc3OCC)nc12	-1	21	22	5
CC(C)(C)OC(=O)[C@H](Cc1ccccc1)NC(=O)c1ncn2c1c(=O)[nH]c1ccc(Br)cc12	0	19	39*	-5
NC(=O)C1(Nc2ccc(-c3ccc(Br)cc3)cc2)CCCC1	1	52*	-4	-6
CC(=O)N1CCc2cc(S(=O)(=O)NCCC(=O)NCc3ccccc3)ccc21	·	5	6	·
c1ccc2c(c1)nc(N1CCOCC1)c1nncn12	4.6*	-1	0	-1
Cc1oc2c(CN(C)C)c(O)ccc2c(=O)c1-c1cscn1	4.8*	4	1	-5
O=C(Nc1ccccn1)c1cccs1	1	8	5	-9
O=C(Cn1nnc(N2CCCCC2)n1)NN=Cc1ccccc1O	1	3	4	·
Cc1cccc(Nc2nc3c(S(=O)(=O)c4ccccc4)nnn3c3ccccc23)c1	0	36	42*	-2
O=C1CCC[C@H]2C[C@H](NCCc3ccncc3)CC[C@]23CCCN13	·	-1	-4	·
CC(=O)Nc1ccc(SC[C@H](Cc2ccccc2)N2CC[C@@H](C(C)(C)C)CCC2=O)cc1	1	-1	1	-4
Cc1ccccc1-n1nc2c(c1NC(=O)c1cc3ccccc3oc1=O)CS(=O)(=O)C2	-1	31	38*	·
SMILES	MsrA inhibitor	NPR1 activator	NPR2 activator	MsrA act
S=C1Cc2ccccc2N1	-1	1	11	26*
Cc1ccc2c(CC(=O)OC3CCOC3=O)coc2c1 (configuration not stated)	0	43*	2	-5
COc1cc(OC)cc(-c2csc(N3CCC(C(N)=O)CC3)n2)c1	·	-5	-11	·
c1ccc(N2CCN(c3nc4ccccc4n4cnnc34)CC2)cc1	2	8	2	-3
Cc1cc(N2CCC(C)CC2)nc2ccccc12	·	-8	-10	·
CCOc1ccc(S(=O)(=O)NCCC(=O)NCc2ccco2)cc1	-1	-1	3	-3
O=C(CSc1nc2c([nH]c3ccccc32)c(=O)n1-c1ccccc1F)NCC1CCCO1 (configuration not stated)	0	-3	-3	-6
